IDE act: human IDE activators in live cells, primary screen, fluorescence polarization, HEK cells, FAbeta-B substrate | Insulin-degrading enzyme (Homo sapiens), P14735 | FAbeta-B cleavage; 0% vehicle, 100% cell-free pure enzyme wells | activation, % at 5.96 µM | actives 0.073% (n = 340,000);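 active means activation above the mean of all tested compounds plus 3 SD, set per screening campaign, cut at about 17% in these data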
PfM18AAP inh: PfM18AAP inhibitors, malaria aminopeptidase, primary screen, biochemical, QFRET, recombinant enzyme. inhibition, % at 7.35 µM. H-Glu-NHMec fluorogenic cleavage. actives 1.2% (n = 290,000). M18 aspartyl aminopeptidase (Plasmodium falciparum 3D7);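 active means inhibition above the campaign mean inhibition over all tested compounds plus 3 SD, cut at about 28% in these data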
CaV13 ICDI inh: Disruptors of the CACNA1D IQ motif to Ca2+-dependent inactivation inhibitor domain association, primary screening, Förster resonance energy transfer in intact living …. HEK cells, CFP/YFP FRET ICDI-IQ, plate reader, 10 min; percent FRET-ratio fall versus neutral wells. inhibition, % at 12.3 µM. actives 0.098% (n = 340,000). AID 743397;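 active means mean replicate inhibition of at least 30% and at least 1% of replicates passing that level; inconclusive means only one of the two criteria is met; inactive means neither criterion is met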
PolyA inhibitor: polyadenylation inhibitors in yeast reporter cells, primary screen, luminescence, S. cerevisiae | S. cerevisiae SKY197-pL101 polyadenylation reporter, beta-gal luminescence; efflux-impaired pdr1/pdr3 knockout yeast; score 100 = 6 SD above DMSO | actives 0.02% (n = 300,000) | activity score, % at 12 µM;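 active means lowest replicate activity score at least 50, where 100 means six control SD above control mean; inconclusive means lowest score under 50 but half or more replicates reach 50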;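 further: yeast exposed to compound for 9 h at 30 °C; higher score means more reporter readthrough which indicates perturbed polyadenylation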
ALR inh: inhibitors of human ALR sulfhydryl oxidase, primary screen, biochemical, H2O2 detection, HRP-luminol luminescence, single point; FAD-linked sulfhydryl oxidase ALR (Homo sapiens), P55789; purified ALR, DTT oxidation; inhibition, % (no concentration beside the values); actives 3.8% (n = 290,000);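 active means mean replicate inhibition above about 79%, with every replicate also reaching it, limit read from the data; inconclusive means only one of the two criteria met; inactive means mean below limit and not every replicate reaching it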
Target sequence (P55789 whole entry, looked up): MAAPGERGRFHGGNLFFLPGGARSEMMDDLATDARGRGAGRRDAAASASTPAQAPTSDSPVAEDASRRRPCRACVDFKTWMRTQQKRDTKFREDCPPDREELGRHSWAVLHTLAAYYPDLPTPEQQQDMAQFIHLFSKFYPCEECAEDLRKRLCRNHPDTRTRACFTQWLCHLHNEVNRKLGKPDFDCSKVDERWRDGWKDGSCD
IDE cell inh: human IDE inhibitors in live cells, primary screen, fluorescence polarization, HEK cells, FAbetaB substrate | Insulin-degrading enzyme (Homo sapiens), P14735 | FAbetaB cleavage | inhibition, % at 5.59 µM | actives 0.41% (n = 320,000);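 active means percent inhibition above the average of all tested compounds plus 3 SD, set per screening campaign, cut at about 16% in these data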;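 further: IDE supplied by intact live HEK cells; FP after avidin binding of uncleaved biotin substrate so inhibition keeps polarization high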
IDE cell inh cf: human IDE inhibitors in live cells, confirmation, fluorescence polarization, HEK cells, FAbetaB substrate; AID 435028, 2010; shares compounds with IDE cell inh; inhibition, % at 5.59 µM; FAbetaB cleavage; actives 51% (n = 1,200);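 active means mean inhibition across triplicate wells above the cutoff set by the earlier primary insulin-degrading enzyme screen, cut at about 16% in these data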
HEK cytotox: cytotoxicity in HEK cells, cytotoxicity control for IDE inhibitor project, cell-based, luminescence | AID 449730, 2010 | actives 28% (n = 1,200) | inhibition, % at 5.59 µM | shares compounds with IDE cell inh | HEK293 cytotoxicity, ATP luminescence; in the data active means inhibition above about 22%
IDE FP artifact: fluorescent or optically active artefacts, dose response, artefact control for IDE inhibitor project, biochemical, fluorescence polarization; shares compounds with IDE cell inh; AID 588718, 2011; IC50, µM; 30 tested, under 10 active; FP counterscreen for fluorescent artifacts, IDE probe project; call rule not given here
Large screens that a line does not name were inactive (follow-up assays come after a bar, where shown). A selection: hits, their analogues and other compounds. The true share with any hit is near 4.1%.

O=C(O)Cn1c2c(c3ccccc31)CSc1ccc(Cl)cc1-2	IDE cell inh 24 | IDE cell inh cf inactive | HEK cytotox inactive
Cc1nc(N/C(N)=N/S(=O)(=O)c2ccc([N+](=O)[O-])cc2)nc2ccccc12	IDE cell inh 22 | IDE cell inh cf inactive | HEK cytotox inactive
Cn1c(SCc2nc3ccccc3[nH]2)nnc1-c1cccc(Cl)c1	none (no result: IDE act, PfM18AAP inh, CaV13 ICDI inh, PolyA inhibitor, ALR inh, IDE cell inh) | IDE FP artifact inactive
COc1ccccc1N1C(=O)c2cccc3c(N(C)CCO)ccc(c23)C1=O	IDE cell inh 45 | IDE cell inh cf 47 | HEK cytotox inactive
COCOCCn1cc(CN2CCS(=O)(=O)N(Cc3ccc(-c4cccc(CO)c4)cc3)C(CC(C)C)C2=O)nn1 (stereo not drawn)	none (no result: IDE act, PfM18AAP inh, PolyA inhibitor, ALR inh, IDE cell inh)
CC(=O)N(C(C)=O)c1nc(-c2ccccc2)cn1/N=C/c1ccccc1	IDE cell inh 25 | IDE cell inh cf 20 | HEK cytotox inactive
COc1ccc2c(c1)c(/C=C/c1cc[n+](C)cc1)cn2C	IDE cell inh 27 (no result: ALR inh) | IDE cell inh cf 47 | HEK cytotox 44
COc1ccc(C(=O)N2CCN(C(=O)C3COc4ccccc4O3)CC2)cc1OC (stereo not drawn)	IDE cell inh 17 | IDE cell inh cf 16 | HEK cytotox inactive | IDE FP artifact inactive
Cc1oc(C(C)(C)C)cc1C(=O)Nc1cccc(/C=C\C(=O)O)c1	none (no result: ALR inh)
O=C(CSc1nnc(-c2ccc(Br)cc2)o1)N1CCN(C(=O)c2ccco2)CC1	IDE cell inh 17 | IDE cell inh cf inactive | HEK cytotox inactive
CC(=O)Nc1cccc(C(=O)/C=C/c2ccc(N(C)C)cc2)c1	ALR inh 99, IDE cell inh 56 | IDE cell inh cf 51 | HEK cytotox inactive
Cc1c(CCC(=O)NCCCn2ccnc2)c(=O)oc2cc3oc4c(c3cc12)CCCC4	IDE cell inh 56 (no result: CaV13 ICDI inh) | IDE cell inh cf 33 | HEK cytotox inactive | IDE FP artifact inactive
Clc1ccc2[nH]c3c(NCC4CCCO4)ncnc3c2c1 (stereo not drawn)	IDE cell inh 38 (no result: IDE act) | IDE cell inh cf 17 | HEK cytotox 34
N=C1/C(=C\c2ccc(SCc3ccco3)o2)C(=O)N=C2SC=NN12	IDE cell inh 25 | IDE cell inh cf inactive | HEK cytotox inactive
COc1ccc(Cl)cc1NC(=O)C1CCCN(c2cc(C)nc3ncnn23)C1 (stereo not drawn)	IDE cell inh 16 | IDE cell inh cf inactive | HEK cytotox inactive
COc1cccc(-c2nnc(SCc3nc4ccccc4[nH]3)n2Cc2ccco2)c1	none (no result: IDE act, PfM18AAP inh, CaV13 ICDI inh, PolyA inhibitor, ALR inh, IDE cell inh) | IDE FP artifact inactive
O=S(=O)(c1cccc(NC(=S)N2CCN(c3ccccc3)CC2)c1)C(F)F	IDE cell inh 19 (no result: ALR inh) | IDE cell inh cf inactive | HEK cytotox inactive
COc1ccc(C(=O)CSc2n[nH]c(=O)n2Cc2ccco2)cc1	IDE cell inh 18 (no result: ALR inh) | IDE cell inh cf inactive | HEK cytotox inactive
COc1ccc2c(Cl)c(C(=O)N/N=C3\CCCC(=O)C3)sc2c1	IDE cell inh 22 | IDE cell inh cf 31 | HEK cytotox inactive
Clc1ccc2[nH]c3c(NCCN4CCOCC4)ncnc3c2c1	IDE cell inh 19 (no result: CaV13 ICDI inh) | IDE cell inh cf inactive | HEK cytotox inactive
O=C(CSc1nnc(-c2cccc(Cl)c2)n1Cc1ccco1)Nc1ccc2c(c1)OCCO2	none (no result: IDE act, PfM18AAP inh, CaV13 ICDI inh, PolyA inhibitor, ALR inh, IDE cell inh) | IDE FP artifact inactive
Cc1ccccc1C(=O)NCCCn1ccnc1	none
COc1ccccc1N=C1NC(=O)/C(=C/c2ccc(N(C)C)cc2)S1	IDE cell inh 53 | IDE cell inh cf 56 | HEK cytotox 53
C=CCn1c(SCC(=O)N2CCN(C(=O)c3ccco3)CC2)nc2sc(CC)cc2c1=O	IDE cell inh 21 | IDE cell inh cf inactive | HEK cytotox inactive
Cc1cc(C)c(C)c(S(=O)(=O)NC(C(=O)NCCc2ccco2)C(C)C)c1C (stereo not drawn)	none (no result: PfM18AAP inh, PolyA inhibitor)
Cc1occc1C(=O)N/N=C/c1ccc(-c2ccccc2)cc1	IDE cell inh 16 | IDE cell inh cf inactive | HEK cytotox 65
COc1ccc(N=C2NC(=O)/C(=C/c3ccc(O)c(OC)c3)S2)cc1	IDE cell inh 25 | IDE cell inh cf 32 | HEK cytotox inactive
O=C(CSc1ccc2ccccc2n1)N/N=C/c1ccccc1O	none (no result: IDE cell inh)
C/C(=N\N(c1ccccc1)c1ccccc1)c1ccc(N)cc1	none (no result: PfM18AAP inh)
O=C(CNS(=O)(=O)c1ccccc1)OCC(=O)c1ccc(Br)cc1	none
C=CCn1c(-c2csc(-c3ccccc3)n2)n[nH]c1=S	none
COc1ccc(OC)c(S(=O)(=O)N2CCC(C(=O)NC3CC3)CC2)c1	none
COc1ccc(Cn2c(=O)oc3ccc(C)cc32)cc1	none
O=C(Cc1ccccc1F)NCC(c1ccco1)N1CCCCC1 (stereo not drawn)	none
CN1C(=O)CSc2ccc(NC(=O)NCCC3=CCCCC3)cc21	IDE cell inh 17 (no result: CaV13 ICDI inh) | IDE cell inh cf inactive | HEK cytotox inactive
COc1cccc(C(=O)Nc2ccc(-c3nnc(-c4ccco4)o3)cc2)c1	IDE cell inh 22 (no result: CaV13 ICDI inh) | IDE cell inh cf inactive | HEK cytotox 23
COC(=O)c1sc(N)c(C(=O)OC)c1CSc1nnc(-c2ccccc2Cl)n1C	IDE cell inh 16 | IDE cell inh cf inactive | HEK cytotox inactive
Cc1cc(/C=C\c2ccc3cc(N(C)C)ccc3[n+]2C)c(C)n1-c1ccccc1	IDE cell inh 26 (no result: PfM18AAP inh, CaV13 ICDI inh, PolyA inhibitor) | IDE cell inh cf 85 | HEK cytotox 117
CC(C)[C@H](NC(=O)c1ccc(C(C)(C)C)cc1)C(=O)N1CCN(Cc2ccc3c(c2)OCO3)CC1	IDE cell inh 19 (no result: PfM18AAP inh, PolyA inhibitor) | IDE cell inh cf inactive | HEK cytotox 53
CC(=O)c1cccc(NC(=O)CSc2nc(=O)n(CCN3CCOCC3)c3c2CCC3)c1	none (no result: PfM18AAP inh)
c1cn2c(Nc3ccc4c(c3)OCCO4)c(-c3ccc(N4CCOCC4)cc3)nc2cn1	ALR inh inconclusive
COc1cc(/C=C(/C#N)C(=O)NC(C)c2ccccc2)cc(OC)c1O (stereo not drawn)	PolyA inhibitor inconclusive, IDE cell inh 75 | IDE cell inh cf 79 | HEK cytotox inactive

Screens: PubChem, several laboratories
